Screens from PubChem BioAssay.
Rab9 promoter act – activators of Rab9 promoter; Huh7 Rab9 promoter-luciferase reporter, luminescence, 24 h; AID 485297; hit rate 2.8% among 320,000; Potency, µM (top dose mostly 9.22 µM), for inactives: at the top dose activation, negative = inhibition, usual class: activators; note: % of control where 0% means no effect; nearly all actives have a fitted effect of over 60% in size
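Cell-based reporter: Huh7 stable for Rab9 promoter-driven luciferase, plated in reduced-serum medium with 10% FBS at 1500 cells/well, compound-treated 24 h at 37 °C, luminescence read after 10 min reagent.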
SMN2 splice enh – enhancers of SMN2 splice variant expression | HEK293 SMN2-luciferase splicing reporter, luminescence, 30-36 h | Potency, µM (top dose mostly 46.1 µM), without a hit: at the highest dose activity change, positive = activation, usual class: activators | hit rate 2.8% among 210,000; note: % of control where 0% means no effect; nearly all actives have a fitted effect of over 55% in size
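HEK293 cells carry an SMN2 […]–luciferase reporter in which exon 7 inclusion puts luciferase in frame. Cells were plated 10-12 h before compound addition, then incubated 30-36 h at 37C. ONE-Glo luminescence was read; sodium butyrate at 4.5 mM final served as control.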
FLuc modulator – inhibits or activates purified firefly luciferase, miR-21 counter-screen; P08659; Potency, µM (highest dose often 57.5 µM), for the others: top-dose activity change, negative = inhibition, hits mostly inhibitors; hit rate 6.9% among 360,000; purified FLuc, Km substrates, luminescence inhibition;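 note: plate controls were vehicle for no effect and reference inhibitor for full effect; nearly all actives have a fitted effect of over 55% in size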
Target sequence (P08659 whole entry, looked up): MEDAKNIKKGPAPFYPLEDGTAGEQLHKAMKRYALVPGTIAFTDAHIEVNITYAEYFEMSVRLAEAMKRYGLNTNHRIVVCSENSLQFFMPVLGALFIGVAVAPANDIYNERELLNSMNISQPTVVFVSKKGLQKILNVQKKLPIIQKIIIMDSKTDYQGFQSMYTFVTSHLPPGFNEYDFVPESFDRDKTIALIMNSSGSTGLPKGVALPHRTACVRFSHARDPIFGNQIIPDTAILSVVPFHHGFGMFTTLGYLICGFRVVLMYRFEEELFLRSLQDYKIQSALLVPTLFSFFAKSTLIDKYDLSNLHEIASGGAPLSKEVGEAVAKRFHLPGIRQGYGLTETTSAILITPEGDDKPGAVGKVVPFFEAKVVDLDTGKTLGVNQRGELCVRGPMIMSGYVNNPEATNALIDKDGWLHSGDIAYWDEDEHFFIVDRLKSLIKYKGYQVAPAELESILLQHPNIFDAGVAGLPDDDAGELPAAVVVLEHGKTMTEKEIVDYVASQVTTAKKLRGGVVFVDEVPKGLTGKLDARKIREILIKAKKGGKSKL
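Biochemical qHTS of compounds, final roughly 60 µM downward over six points, against 10 nM purified firefly luciferase using Km concentrations of substrates (10 uM D-luciferin, 10 uM ATP) in Tris acetate pH 7.5 buffer; luminescence output.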
ELG1 genotoxic – induces genotoxicity in HEK293T cells with luciferase-tagged ELG1; HEK293T ELG1-luciferase reporter, luminescence, 16 h; Potency, µM (series often up to 46 µM), for the others: at the highest dose activity change, positive = activation, hits mostly activators; hit rate 1.3% among 330,000; AID 504466; note: % of control where 0% means no effect; nearly all actives have a fitted effect of over 60% in size
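HEK293T cells expressing luciferase-tagged ELG1 were treated with compound or DMSO for 16 hr at 37°C. Luciferase activity was then read after 30 min with ONE-Glo at room temperature; rising signal flags genetic stress.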
KinaseGlo FLuc – counter-screen: inhibitors of Kinase-Glo firefly luciferase; Q27757; Kinase-Glo luciferase, ATP luminescence, 8 min; Potency, µM (top dose mostly 38.3 µM), for inactives: at the highest dose activity change, negative = inhibition, most hits filed as inhibitors; hit rate 0.28% among 200,000; AID 1379; note: % is set by controls: 0 for no effect and ±100 for the full control effect; nearly all actives have a fitted effect of over 60% in size
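Light output from Kinase-Glo luciferase with luciferin and 10 uM ATP in 50 mM imidazole pH 7.2, KCl, MgCl2, Tween 20, BSA; compound pin-delivered, 8-min ambient incubation, then luminescence read.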
NPC1 promoter act – activators of NPC1 promoter. AID 485313. hit rate 2.4% among 320,000. Potency, µM (doses to about 9.22 µM), for the others: at the highest dose activation, usual class: activators. Huh7 NPC1 promoter luciferase reporter, 24 h; note: % of control where 0% means no effect; nearly all actives have a fitted effect of over 60% in size
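Cells: Huh7 expressing luciferase under the NPC1 promoter, 1500/well. Seeded 2 h, compound added, incubated 24 h at 37 °C. Luciferase reagent, 10 min ambient, then luminescence.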
The depositor's hits bear a star; ? = inconclusive; . = no result given; [ ] = another dose, or the depositor's remark. Hits are enriched below; roughly 7.4% of the tested compounds scored in any of these assays. Calls come from the whole dose curve; as a rule, active = well fitted curve in the direction sought with a large enough effect; inconclusive = small, poorly fitted or top-dose-only effect, or another doubt; inactive = no such curve, though single readings can be large; an effect the other way counts as inactive or inconclusive. Potency is the fitted concentration of half-maximal effect.

SMILES	Rab9 promoter act	SMN2 splice enh	FLuc modulator	ELG1 genotoxic	KinaseGlo FLuc	NPC1 promoter act
CC(C(=O)N1CCN(Cc2ccc3c(c2)OCO3)CC1)n1cc([N+](=O)[O-])cn1 (centres undefined)	-7%	.	4%	-5%	.	1%
CCCCOc1ccc(-c2cn3ccccc3n2)cc1[N+](=O)[O-]	2.8µM*	6.3µM*	2.1µM*	?	?	?
Cc1ccc(S(=O)(=O)N2CCN(C(=O)COC(=O)c3ccc(Cl)nc3)CC2)c(C)c1	-4%	.	2%	-2%	.	-11%
O=[N+]([O-])c1ccc2nc(-c3ccncc3)[nH]c2c1	28%	.	17µM*	?	.	?
O=C(Nc1ccc(NC(=O)c2cccs2)cc1)c1cccc(Br)c1	.	-2%	-1%	.	.	.
O=C(/C=C\Nc1cccc(F)c1)c1ccc2c(c1)OCO2	?	.	0.12µM*	0.15µM*	.	0.32µM*
COc1ccc(NC(=O)c2ccco2)cc1NC(=O)COc1ccccc1Cl	.	-14%	-1%	.	.	.
COc1ccc(-c2c(C)c3ccc(OCC(C)=O)cc3oc2=O)cc1	2.2µM*	?	24µM*	-6%	-1%	2.8µM*
O=C(Nc1nc2ccccc2c2nc3ccccc3n12)c1ccc(F)cc1	-5%	-22%	0%	-9%	3%	-2%
CCOc1ccc(CCNC(=O)c2ccc(CS(=O)Cc3cccc(Cl)c3)o2)cc1 (centres undefined)	-1%	.	17µM*	-4%	.	-4%
COc1ccc(-n2nnc3c(SCC(=O)NCc4ccco4)ncnc32)cc1	-10%	-12%	9.5µM*	5%	-12%	-4%
CCc1nnc(NC(=O)c2ccc(OC)cc2OC)s1	0.45µM*	2µM*	2.1µM*	?	-3%	0.45µM*
CC1=C/C(=C\c2ccc3c(c2)OCO3)C(=O)S1	-1%	-9%	19µM*	-2%	-4%	-6%
CCn1c2ccc(F)cc2c2nnc(SCCN3CCCCC3)nc21	0%	.	-1%	2%	.	0%
CC(=O)c1c(C)[nH]c(C(=O)Nc2nccs2)c1C	2.8µM*	13µM*	24µM*	?	3%	?
CCOC(=O)C1(Cc2ccccc2)CCCN(C(=O)C=C(C)C)C1 (centres undefined)	3.5µM*	.	17µM*	?	.	?
Cc1ccc(-c2nc(C=Nc3cccc(C)c3)c(O)o2)cc1	1%	-18%	?	12%	-10%	6%
COc1ccc(CNC(=O)CC(c2ccc(OC)cc2)N2Cc3ccccc3C2=O)cc1 (centres undefined)	.	.	4%	.	.	.
CCOC(=O)Nc1ccc2c(C)cc(=O)oc2c1	?	14µM*	15µM*	18µM*	-2%	?
CCN(C(=O)COC(=O)c1cccnc1Nc1ccccc1F)C1CCS(=O)(=O)C1 (centres undefined)	?	?	?	9%	10µM*	?
O=C(Nc1ccc2oc(-c3ccccc3)nc2c1)c1ccncc1	7%	-61%	-14%	-9%	9%	6%
Cc1ccc(N2CCN(c3cc(C)nc4nc(C)nn34)CC2)c(C)c1	-3%	0%	7%	-2%	0%	-3%
COC(=O)CCCCCN1C(=O)/C(=C\c2ccncc2)SC1=S	-5%	.	-1%	-7%	.	3%
N#Cc1ccccc1CCN1C(=O)c2ccccc2C1=O	10%	.	?	4%	.	6%
CCN(CC)CCCC(C)n1c(-c2ccccc2)nc2c(NCCO)nc(C)nc21 (centres undefined)	.	-11%	.	.	3%	.
SMILES	Rab9 promoter act	SMN2 splice enh	FLuc modulator	ELG1 genotoxic	KinaseGlo FLuc	NPC1 promoter act
COC(=O)N1N=C(c2ccc(Br)cc2)CC1(O)C(F)(F)F (centres undefined)	?	16µM*	11µM*	?	-1%	3.5µM*
O=C(c1ccco1)N1CCN(C(c2ccccn2)c2nnnn2C2CCCC2)CC1 (centres undefined)	?	13µM*	15µM*	?	-3%	?
Cc1ccc(CNC(=O)COC(=O)c2cc3c(s2)CCC(C)C3)cc1 (centres undefined)	-4%	.	10%	2%	.	-2%
Cc1cc(C)n(C(C[N+](=O)[O-])c2ccc(Cl)cc2)n1 (centres undefined)	-10%	14%	-18%	4%	-4%	-4%
O=C1C2=C(C(=O)c3ccccc31)C1O[C@](CCCCN3C(=O)c4ccccc4C3=O)(Cc3ccccc31)O2	0%[1.84 µM]	.	0%[11.5 µM]	.	.	-6%[1.84 µM]
CCN(CC)S(=O)(=O)c1cccc(-c2n[nH]c(=S)n2Cc2ccccc2)c1	-3%	-9%	?	-7%	1%	-6%
C/C(=N/O)c1ccccn1	-3%	7%	0%	-2%	3%	2%
Cc1ccc(NC(=O)c2ccc(CNc3c(N4CCOCC4)c(=O)c3=O)cc2)cc1	3%	-14%	15µM*	1%	-1%	1%
O=C(CSc1ncccn1)Nc1ccc2c(c1)CCC2	23%	.	21µM*	4%	.	-5%
COc1ccc(NC(=S)Nc2cnc3ccccc3c2)c(OC)c1	-4%	0%	6µM*	0%	3%	1%
CNc1c(NS(=O)(=O)c2cc(Cl)ccc2OC)c(=O)oc2ccccc12	4%	.	0%	-16%	.	-1%
CCOC(=O)c1cccc(NC(=O)c2cnccn2)c1	?	?	-16%	?	-2%	2.8µM*
CCn1c(CCCc2nc3c([nH]2)c(=O)n(C)c(=O)n3C)nc2c1c(=O)n(C)c(=O)n2C	.	-6%[9.22 µM]	.	.	-5%[7.66 µM]	.
CC(C)C(NS(=O)(=O)c1ccc2c(c1)Cc1cc(S(=O)(=O)NC(C(=O)O)C(C)C)ccc1-2)C(=O)O (centres undefined)	0%	.	0%	-1%	.	-1%
CCCOc1ccc(-c2csc(N)n2)cc1[N+](=O)[O-]	2.8µM*	11µM*	11µM*	?	1%	?
